# According to ChEMBL document CHEMBL5308504, “Tm Shift (DSF) assay results for EUbOPEN Chemogenomics Library” (2023):
# Several values for one entry are separate records, joined by “and”; a condition that tells them apart may be missing. Identical values can stand only once.
# Key:
# Settings in all cases: Compound concentration 20.0 uM, Protein concentration 2.0 uM, Result type QC Liability
# [1] = biological target: Tyrosine-protein kinase ABL1 (Homo sapiens) (UniProt P00519)
# [2] = biological target: Cyclin-dependent kinase 2 (Homo sapiens) (UniProt P24941)
# [3] = biological target: Casein kinase I isoform delta (Homo sapiens) (UniProt P48730)
# Chain of Casein kinase I isoform delta (Homo sapiens) (P48730 whole entry, looked up, canonical isoform): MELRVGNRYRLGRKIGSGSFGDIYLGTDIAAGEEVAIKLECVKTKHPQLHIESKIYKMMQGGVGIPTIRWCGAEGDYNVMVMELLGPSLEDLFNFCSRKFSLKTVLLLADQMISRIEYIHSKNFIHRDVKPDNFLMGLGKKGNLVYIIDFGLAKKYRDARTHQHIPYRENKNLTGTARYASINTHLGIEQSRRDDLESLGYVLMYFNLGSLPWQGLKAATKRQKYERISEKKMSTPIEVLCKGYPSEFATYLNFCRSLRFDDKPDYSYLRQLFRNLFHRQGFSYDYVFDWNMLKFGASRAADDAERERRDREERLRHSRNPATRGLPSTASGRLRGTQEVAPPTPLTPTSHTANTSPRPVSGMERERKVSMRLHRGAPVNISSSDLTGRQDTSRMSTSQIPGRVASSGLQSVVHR
# [4] = biological target: Glycogen synthase kinase-3 beta (Homo sapiens) (UniProt P49841)
# Chain of Glycogen synthase kinase-3 beta (Homo sapiens) (P49841 whole entry, looked up): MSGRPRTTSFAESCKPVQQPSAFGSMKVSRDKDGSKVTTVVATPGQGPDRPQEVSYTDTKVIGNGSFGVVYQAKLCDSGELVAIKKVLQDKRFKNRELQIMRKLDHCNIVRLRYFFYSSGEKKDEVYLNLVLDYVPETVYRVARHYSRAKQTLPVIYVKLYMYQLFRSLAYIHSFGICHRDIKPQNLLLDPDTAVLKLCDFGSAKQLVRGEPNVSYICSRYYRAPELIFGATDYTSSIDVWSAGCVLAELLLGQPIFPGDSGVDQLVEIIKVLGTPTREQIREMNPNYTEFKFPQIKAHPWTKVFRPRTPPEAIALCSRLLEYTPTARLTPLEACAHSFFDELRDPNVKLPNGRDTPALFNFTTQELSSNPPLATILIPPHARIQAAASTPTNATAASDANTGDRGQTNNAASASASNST
# [5] = biological target: Mitogen-activated protein kinase 1 (Homo sapiens) (UniProt P28482)
# Chain of Mitogen-activated protein kinase 1 (Homo sapiens) (P28482 whole entry): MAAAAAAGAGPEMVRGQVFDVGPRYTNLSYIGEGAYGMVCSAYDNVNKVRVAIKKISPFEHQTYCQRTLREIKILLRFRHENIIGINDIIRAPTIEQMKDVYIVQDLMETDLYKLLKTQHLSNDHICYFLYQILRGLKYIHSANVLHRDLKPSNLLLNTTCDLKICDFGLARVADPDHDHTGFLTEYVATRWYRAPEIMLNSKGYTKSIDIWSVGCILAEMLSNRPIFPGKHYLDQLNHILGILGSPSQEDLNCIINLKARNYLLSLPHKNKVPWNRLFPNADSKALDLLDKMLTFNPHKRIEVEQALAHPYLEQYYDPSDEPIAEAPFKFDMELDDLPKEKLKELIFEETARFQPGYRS
# [6] = biological target: T1, Aurora kinase A (Homo sapiens) (UniProt O14965)
# T1 sequence (whole entry): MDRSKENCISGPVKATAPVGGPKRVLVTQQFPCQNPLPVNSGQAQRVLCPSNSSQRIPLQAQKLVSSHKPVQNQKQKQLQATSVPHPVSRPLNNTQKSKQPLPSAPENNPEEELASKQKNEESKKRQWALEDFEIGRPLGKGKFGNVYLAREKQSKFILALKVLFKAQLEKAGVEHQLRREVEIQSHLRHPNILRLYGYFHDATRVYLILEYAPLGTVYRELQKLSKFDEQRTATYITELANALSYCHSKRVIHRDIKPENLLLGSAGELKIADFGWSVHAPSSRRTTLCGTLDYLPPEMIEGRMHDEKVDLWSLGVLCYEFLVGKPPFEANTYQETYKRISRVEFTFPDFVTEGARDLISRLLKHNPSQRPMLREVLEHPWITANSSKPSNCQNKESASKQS
# Chain of Tyrosine-protein kinase ABL1 (Homo sapiens) (P00519 whole entry): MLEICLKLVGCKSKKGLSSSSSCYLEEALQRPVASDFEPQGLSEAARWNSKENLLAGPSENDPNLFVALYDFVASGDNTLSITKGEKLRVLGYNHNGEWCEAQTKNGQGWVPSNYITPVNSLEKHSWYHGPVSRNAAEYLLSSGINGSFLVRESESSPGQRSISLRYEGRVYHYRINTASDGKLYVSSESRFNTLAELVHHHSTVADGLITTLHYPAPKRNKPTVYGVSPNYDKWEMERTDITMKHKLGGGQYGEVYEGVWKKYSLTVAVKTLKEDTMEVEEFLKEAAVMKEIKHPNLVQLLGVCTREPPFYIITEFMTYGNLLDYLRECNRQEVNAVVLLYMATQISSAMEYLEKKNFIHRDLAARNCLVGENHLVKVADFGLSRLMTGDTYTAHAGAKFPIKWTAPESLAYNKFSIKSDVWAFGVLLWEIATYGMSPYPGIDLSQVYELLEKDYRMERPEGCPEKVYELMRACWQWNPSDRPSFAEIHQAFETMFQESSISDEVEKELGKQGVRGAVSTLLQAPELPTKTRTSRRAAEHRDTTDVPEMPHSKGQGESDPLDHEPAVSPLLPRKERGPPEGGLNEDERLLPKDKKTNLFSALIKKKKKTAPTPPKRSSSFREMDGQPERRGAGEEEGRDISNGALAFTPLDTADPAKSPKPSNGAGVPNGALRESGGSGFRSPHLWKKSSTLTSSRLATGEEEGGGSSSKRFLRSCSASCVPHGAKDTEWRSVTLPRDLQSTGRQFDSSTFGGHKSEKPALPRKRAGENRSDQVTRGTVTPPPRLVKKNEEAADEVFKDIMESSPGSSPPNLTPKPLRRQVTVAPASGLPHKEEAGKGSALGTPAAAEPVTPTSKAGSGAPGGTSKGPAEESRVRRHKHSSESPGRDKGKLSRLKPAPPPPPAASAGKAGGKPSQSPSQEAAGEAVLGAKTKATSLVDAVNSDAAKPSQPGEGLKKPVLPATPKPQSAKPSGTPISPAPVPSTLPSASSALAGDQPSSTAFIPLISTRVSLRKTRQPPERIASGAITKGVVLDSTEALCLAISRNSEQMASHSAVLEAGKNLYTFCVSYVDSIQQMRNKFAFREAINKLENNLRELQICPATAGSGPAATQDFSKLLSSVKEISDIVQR
Structure (SMILES),ΔTm [1],ΔTm [2],ΔTm [3],ΔTm [4],ΔTm [5],ΔTm [6]
NC(=O)c1ccccc1Nc1nc(-c2ccc(N3CCOCC3)cc2)cc2ncccc12,7.91 °C,1.53 °C,3.01 °C,2.43 °C,0.67 °C,10.1 °C
COc1cc(-c2cncc(-c3ccc(N4CCN(C(C)C)CC4)cc3)c2C)cc(F)c1C(N)=O,1.79 °C,0.61 °C,0.92 °C,1.06 °C,0.21 °C,-0.31 °C
Cc1nc2cccnc2n2c(-c3cc(C(C)(C)O)ncc3Cl)nnc12,-0.85 °C,0.85 °C,0.33 °C,-0.45 °C,0.31 °C,-0.06 °C
C[S+]([O-])c1ccc(-c2nc(-c3cccc(I)c3)c(-c3ccncc3)[nH]2)cc1 (configuration not stated),0.33 °C,-0.2 °C,2.61 °C,5.08 °C,-1.08 °C,-1.53 °C
CC(=O)N1CCC(c2ccc(C(=O)NC(=N)N)cc2C(F)(F)F)CC1,-0.81 °C,0.95 °C,0.37 °C,-0.64 °C,0.32 °C,0.44 °C
COc1cc(OC)cc(-c2cc3cnc(N)nc3nc2NC(=O)NC(C)(C)C)c1,0.36 °C and 1.41 °C,0.84 °C and 0.15 °C,0.28 °C and -0.14 °C,-0.48 °C and 0.1 °C,0.47 °C and 0.55 °C,-0.29 °C and 1.1 °C
O=C(Nc1ccc(N2CCC(C(=O)N3CCOCC3)CC2)cc1)c1cnc(Oc2ccccc2)nc1,0.2 °C,0.87 °C,0.06 °C,-0.13 °C,0.13 °C,-0.24 °C
COC[C@@H](C)N[C@H]1CC[C@H](Nc2cc(-c3cccc(NCC4(C#N)CCOCC4)n3)c(Cl)cn2)CC1,0.33 °C,-1.43 °C,0.03 °C,-0.08 °C,0.43 °C,0.38 °C
N[C@@H]1CCCC[C@H]1Oc1ccc2ncc(-c3cc4ccccc4o3)n2n1,0.63 °C,1.2 °C,1.01 °C,4.43 °C,0.17 °C,1.07 °C
CNC(=O)c1ccc(C)c(-n2c(C)cc(OCc3ccc(F)cc3F)c(Br)c2=O)c1,-0.5 °C,-0.88 °C,-0.45 °C,-1.44 °C,-0.46 °C,-1.48 °C
C[C@H](CCOc1cccc(CC(=O)O)c1)N(Cc1cccc(C(F)(F)F)c1Cl)CC(c1ccccc1)c1ccccc1,0.51 °C,1.5 °C,0.57 °C,-1.07 °C,0.41 °C,-2.31 °C
C=CC(=O)Nc1cccc(C(=O)Nc2ccc(Nc3cc(-c4c(-c5ccc(F)cc5)nc(SC)n4C)ccn3)cc2)c1,2.33 °C,-0.01 °C,3.17 °C,-0.32 °C,0.35 °C,1.08 °C
c1ccc2c(-c3coc4cc(-c5ccc(N6CCNCC6)cc5)cnc34)ccnc2c1,3.66 °C,-0.03 °C,1.09 °C,-0.47 °C,0 °C,-0.46 °C
O=C(O)c1cc(-c2ccccc2)ccc1O,0.56 °C,0.7 °C,0.85 °C,-0.32 °C,0.04 °C,0.05 °C
NC(=O)c1ccc(-c2nc(-c3ccc4c(c3)OCCO4)c(-c3ccccn3)[nH]2)cc1,1 °C,-0.38 °C,5.39 °C,-0.91 °C,0.36 °C,-1.32 °C
CCCCNc1ncc2c(-c3ccc(CN4CCN(C)CC4)cc3)cn([C@H]3CC[C@H](O)CC3)c2n1,11.7 °C,5.95 °C,2.72 °C,4.8 °C,0.43 °C,13.5 °C
O=C(O)CCn1c2c(c3ccccc31)C[C@H](NS(=O)(=O)c1ccc(F)cc1)CC2,1.15 °C,1.26 °C,0.09 °C,0.24 °C,0.28 °C,-0.02 °C
CCN1C(=O)N(c2c(F)c(OC)cc(OC)c2F)Cc2cnc3[nH]c(CN4CCOCC4)cc3c21,0.38 °C,6.96 °C,0.58 °C,-0.33 °C,0.45 °C,1.85 °C
NC1(c2ccc(-c3nc4c(O)ccnn4c3-c3ccccc3)cc2)CCC1,0.22 °C,-0.34 °C,0.07 °C,-0.72 °C,0.46 °C,0.43 °C

Structure (SMILES),ΔTm [1],ΔTm [2],ΔTm [3],ΔTm [4],ΔTm [5],ΔTm [6]
Cn1cc(-n2cnc3c(NCc4nc5cc(Cl)c(Cl)cc5[nH]4)nc(N4CCOCC4)nc32)cn1,-0.15 °C,0.06 °C,-0.03 °C,2.12 °C,-0.02 °C,0.53 °C
O[C@]1(C(F)(F)F)CCCC[C@H]1Nc1ccc(F)cc1,0.25 °C,1.15 °C,0.07 °C,-0.77 °C,0.26 °C,0.42 °C
Nc1ncnc2c1ccn2[C@@H]1O[C@H]([C@@H](O)c2ccccc2)[C@@H](O)[C@H]1O,0.21 °C,0.7 °C,0.65 °C,-0.88 °C,0.25 °C,-1.22 °C
O=C(O)Cc1ccc(CCNS(=O)(=O)c2ccc(Cl)cc2)cc1,0.25 °C,0.43 °C,0.01 °C,0.95 °C,-0.52 °C,-0.24 °C
Cc1cc(SCc2sc(-c3ccc(C(F)(F)F)cc3)nc2C)ccc1OCC(=O)O,0 °C,0.3 °C,1.18 °C,-1.11 °C,0.57 °C,-2.58 °C
CS(C)(=O)=Nc1ccc(-c2ccc(-c3nc4[nH]c(O[C@@H]5CO[C@H]6[C@@H]5OC[C@H]6O)nc4cc3Cl)cc2)cc1,1.8 °C,0.06 °C,0.3 °C,-0.22 °C,0.83 °C,0.34 °C
Cc1cc2ncnn2cc1Nc1ncc2c(n1)n(C1CCOCC1)c(=O)n2C,-0.11 °C,0.84 °C,0.63 °C,1.17 °C,1.17 °C,0.06 °C
CC(C)NC(=O)[C@H]1CCC[C@H]1Nc1nc(Nc2ccc(CN(C)C)cc2)ncc1Br,6.63 °C,1.87 °C,0.87 °C,0.23 °C,1.81 °C,14.5 °C
COc1cc2ncnc(Nc3ccc(F)c(Cl)c3)c2cc1OCCN(C)C[C@H](C)O,2.95 °C,0.34 °C,1.99 °C,-0.21 °C,0.43 °C,0.41 °C
CC[C@@H](C(=O)OC)n1c(=O)c2ccccc2n(Cc2cn(C)c3cccc(C)c23)c1=O,-0.76 °C,0.06 °C,0.32 °C,-0.47 °C,0.23 °C,-0.05 °C
COc1cc(Nc2cnc(C#N)c(O[C@H](C)CN(C)C)n2)ncc1-c1cnn(C)c1,3.91 °C,0.23 °C,2.14 °C,3.03 °C,0.5 °C,1.18 °C
N#CC[C@H](C1CCCC1)n1cc(-c2ncnc3[nH]ccc23)cn1,3.71 °C,1.43 °C,2.02 °C,4.04 °C,0.74 °C,5.6 °C
Cn1cc(-c2ccc(N(C(=O)NCc3ccccc3)[C@H]3CC[C@H](Nc4ccc(C#N)cn4)CC3)cc2)ccc1=O,0.13 °C,0.7 °C,0.29 °C,0.01 °C,-0.4 °C,-0.15 °C
COc1ccc(Br)cc1S(=O)(=O)NC(=O)/C=C/c1cc(Cl)ccc1Cc1ccc2ccccc2c1,-0.6 °C,-1.22 °C,-6.17 °C,-2.44 °C,-4.21 °C,-3.37 °C
CC1=C(C(=O)OCCO)[C@@H](c2ccc(C#N)cc2)NC(=O)N1c1cccc(C(F)(F)F)c1,-0.45 °C,-0.38 °C,0.44 °C,-0.19 °C,0.15 °C,-0.11 °C
CNC(=O)COc1cc2cc(Nc3nc(N4CCC(C(=O)N(C)C)CC4)ncc3Cl)cc(OC)c2n(C)c1=O,-0.18 °C,-0.4 °C,0.17 °C,-0.71 °C,0.01 °C,-0.26 °C
CC(C)(C)OC(=O)CN(Cc1ccc(Cl)cc1)Cc1ccc([N+](=O)[O-])s1,0.48 °C,0.83 °C,0.3 °C,-0.54 °C,0.12 °C,-1.37 °C
COc1cc(Oc2nc(-c3ccc(NC(=O)C4CCOC4)cc3)nn3c(C)nc(C)c23)cc(OC)c1OC (configuration not stated),0.18 °C,0.72 °C,0.03 °C,-0.39 °C,0.18 °C,0.1 °C
